# Out of some 69,000 compounds screened, about 8,600 (12%) showed an effect of 50% or more. The sample holds strong results, similar compounds and a random draw of the others, so the mix is not that of the screen.
# System: Plasmodium berghei
# Test: Screen against P. berghei liver stage (PbLuc), transformed with Luciferase, at 10uM
# Assay type: functional, HepG2
# Details: tested at 10 uM
row,Compound,INHIBITION [%]
1,CSc1ncccc1C(=O)N1C[C@@H]2CC[C@H]1CN(C(=O)N(C)C)C2,30.3
2,CC(NC(=O)NCCCN(C)S(C)(=O)=O)c1ccc(Cl)cc1 (stereo not drawn),62.6
3,CN(Cc1cnn(C)c1)C(=O)NC1CCC(O)CC1 (stereo not drawn),1.81
4,CC(C)NC(=O)[C@@H]1CC[C@@H]2[C@@H](CCN2Cc2cn(C)c3ccccc23)O1,65.1
5,CC(=O)N1[C@H](CN(C)C)C[C@@H]2CN(C(=O)Cc3cccs3)CC[C@@H]21,-61.5
6,Cc1cc(NCCn2cccn2)n2ncnc2n1,-38.8
7,CC(=O)N1CCCC2(CCN(Cc3ccc(Cl)c(F)c3)C2)C1 (stereo not drawn),13.7
8,COc1ccc(Cn2c(=O)n(C)c(=O)c3sccc32)cc1,75.7
9,COCCN(C)C[C@@H]1CN(C(=O)c2cccc(Cl)c2)C[C@@H]1CO,10.7
10,FC1(F)CCN(Cc2ccccn2)CC12CCN(c1cnccn1)C2 (stereo not drawn),34
11,COc1ccccc1/C=C/CNCC1CCc2nncn2C1 (stereo not drawn),38
12,NC1CCCc2c1cnn2-c1cc(F)cc(F)c1 (stereo not drawn),-19.1
13,Cc1csc([C@@H]2C[C@@H]3CCN(C(=O)c4cccn4C)C[C@H]3O2)n1,50.7
14,O=C(CC1=CSC2=NCCCN12)N1CCCCC1c1cccc(F)c1 (stereo not drawn),32.3
15,O=C(c1cc(C2CC2)on1)N1CCCC(n2cccn2)C1 (stereo not drawn),27.65
16,Cc1ccc(C(=O)N2C[C@H](OCc3cccnc3)[C@H]3COC[C@H]32)cn1,25.3
17,CCc1nnc2n1CCN(C(=O)c1ccc(-c3ccco3)nc1C)C2,61.3
18,CN(CC(=O)N1CCC(OCc2cccnc2)CC1)c1ccccc1,5.91
19,CC(=O)NCCNC(=O)c1sccc1Br,28.5
20,CC(C)CCN(C)Cc1ccccc1-c1nc(C(C)C)cc(=O)[nH]1,-6.83
21,c1ccc(-c2cc(CN3CCCC(Cn4cncn4)C3)on2)cc1 (stereo not drawn),11.6
22,CCC(CNC(=O)c1c(C)nn(C)c1OC)Oc1ccccc1 (stereo not drawn),73.5
23,O=C1[C@@H]2CN(c3ncc(Cl)cc3F)C[C@]2(C(=O)O)CN1CC1CC1,-5.19

row,Compound,INHIBITION [%]
1,COc1cc(CN2CCCC2)ccc1OC12CCCN(CC1)C2 (stereo not drawn),-14.7
2,Cc1csc([C@H]2C[C@@H]3CCN(Cc4cnn(C)c4)C[C@H]3O2)n1,-63.5
3,COc1ccc(CNC2CCN(CCc3ccncc3)CC2)cc1O,-4.86
4,O=c1[nH]c2cn(-c3ccccc3)c(=O)n2[nH]1,14.2
5,O=C(c1ccoc1)N1CCn2cnc(COCC3CC3)c2C1,56.7
6,CC(C)c1nccn1Cc1cc(C(=O)NCC(F)(F)F)n[nH]1,94
7,Cc1n[nH]c(C2CN(C(=O)c3csnn3)CCO2)n1 (stereo not drawn),35.1
8,Cc1cnn(CC2CCCCN2C(=O)c2ccc(N(C)C)nc2)c1 (stereo not drawn),-4.16
9,O=C(Cc1cccc(O)c1)NCCNc1nccc(C(F)(F)F)n1,0.71
10,Cc1cc(-c2cnc(N3CCC(O)CC3)nc2C(C)C)on1,59.4
11,Cc1nc2c(c(NCC(=O)NC(C)C)n1)Cc1ccccc1OC2,5.87
12,CN(Cc1ccc(F)cc1F)Cc1cc2c(cc1Br)OCCO2,52.6
13,O=C(NCCN1CCOCC1)c1nc(-c2ccc3[nH]ccc3c2)no1,-50.8
14,O=C(c1cc(Cl)c[nH]1)N(CCCO)Cc1cccnc1,39
15,CN(CCCc1nccn1C)c1nccc(-c2cc(C(=O)O)ccn2)n1,14
16,NC(=O)C1CN(c2ccc(F)cc2)CCN1 (stereo not drawn),25.8
17,COCCNC(=O)c1nnn(Cc2ccccc2)c1OC,19.3
18,Cc1ccc(C(=O)N(CCC#N)Cc2ccccn2)cc1C,5.48
19,COC(=O)CNC(=O)c1sccc1N(C)S(=O)(=O)c1ccc(Cl)cc1,20.1
20,O=C(NCCc1cccs1)[C@]12COC[C@H]1CN(c1ncccn1)C2,52.1
21,O=C(O)C1CCCN1c1nc(C2CC2)cc(C(F)(F)F)n1 (stereo not drawn),14.3
22,Cc1nc(NC(C)C)nc2c1CN(Cc1nccn1C)CC2,-4.02
23,CCOCCS(=O)(=O)c1nnc(NCCOC)s1,12.2

row,Compound,INHIBITION [%]
1,Cc1nccn1CCCN1CCCC(c2nccn2CC2CCC2)C1 (stereo not drawn),41.8
2,CC(=O)N1CCC(NC(=O)c2cc(S(N)(=O)=O)ccc2C)CC1,-21.3
3,Cc1nc(NC2CCCC2)cc(C2CCN2C(=O)c2cnn(C)c2)n1 (stereo not drawn),0.301
4,Cc1cc(NC(=O)CNC(C)(C)c2nc(C)c(C)s2)no1,26.6
5,O=C(N1CCOCC1)N1C[C@H]2CN(Cc3nccs3)C[C@H]2C1,34.6
6,CCn1ncc2c1CN(C(=O)c1cscn1)CC2COC (stereo not drawn),45.1
7,CN(C)C(=O)CN1CCC2(CCCN(Cc3ccsc3)C2)C1=O (stereo not drawn),18.6
8,Cc1ccc(C(=O)NC2CCN(CC(=O)N(C)c3ccccc3)CC2)o1,7.27
9,CN(C)C(=O)CN1C[C@H]2CC[C@@H](C1)N(Cc1ccccc1C#N)C2,41.5
10,Nc1ncc(-c2ccc(Cl)cc2)c(C2CCCNC2)n1 (stereo not drawn),31.6
11,O=C(NCCc1nnc2n1CCC2)NCC1(c2ccccc2F)CC1,33.8
12,Cc1cc(Br)cnc1N(C)CC1CCOC1 (stereo not drawn),23.6
13,CC(C)C(=O)N1CCN(Cc2csc(-c3ncccn3)n2)CC1,41.8
14,O=C(NCCc1c[nH]cn1)c1ccc2c(c1)C(=O)N(C1CCCC1)C2=O,36.6
15,CN(Cc1ccccc1C#N)C1CCN(CCc2ccccn2)CC1,-52.5
16,COCc1ccc(CNC(=O)C2=NN(c3ccccc3)C(=O)CN2)cc1,51.6
17,CCSCCn1cc(-c2nccs2)nn1,-17.5
18,CNCC(=O)N1CC(c2cc(Nc3nc(C)cs3)nc(C)n2)C1,-47.8
19,COCc1nc2cc(NCc3ccc(CO)o3)ccc2o1,90.2
20,CN(C)C(=O)c1cccc(CN2CCN(CC(O)C(C)(C)C)CC2)c1 (stereo not drawn),-13.5
21,Cc1oc(-c2nc(C#N)c(NC(C)(C)C)o2)cc1S(=O)(=O)N1CCCC1,40.1
22,O=C(NC1(c2nnn(CCO)n2)CCCC1)c1ccccc1,-16.2
